Experimental data as given in publication PMC5700166.
Numbering of substitutions follows the chain as printed.

Columns and labels:
Assay in all cases: protein-binding microarray (PBM); PBM: ~300 nM protein, 6 mM HEPES pH 7.8, 80 mM KCl, 0.5 mM EDTA, 0.5 mM EGTA, 6% glycerol, 35 ng/ul poly-dIdC, 1% milk, 1 h, room temperature; Ap Aiptasia and Nv Nematostella (sea anemones) / Co Capsaspora / Aq Amphimedon (sponge) / Dm Drosophila / Hu human; RHD is the Rel homology domain; high values mean tight binding
Settings in all cases: dsDNA, one strand shown
[1] = molecular target: T1, GST-Ap-NF-kB RHD (Exaiptasia pallida (Aiptasia), UniProt A0A913YAJ5 2-422)
T1 sequence: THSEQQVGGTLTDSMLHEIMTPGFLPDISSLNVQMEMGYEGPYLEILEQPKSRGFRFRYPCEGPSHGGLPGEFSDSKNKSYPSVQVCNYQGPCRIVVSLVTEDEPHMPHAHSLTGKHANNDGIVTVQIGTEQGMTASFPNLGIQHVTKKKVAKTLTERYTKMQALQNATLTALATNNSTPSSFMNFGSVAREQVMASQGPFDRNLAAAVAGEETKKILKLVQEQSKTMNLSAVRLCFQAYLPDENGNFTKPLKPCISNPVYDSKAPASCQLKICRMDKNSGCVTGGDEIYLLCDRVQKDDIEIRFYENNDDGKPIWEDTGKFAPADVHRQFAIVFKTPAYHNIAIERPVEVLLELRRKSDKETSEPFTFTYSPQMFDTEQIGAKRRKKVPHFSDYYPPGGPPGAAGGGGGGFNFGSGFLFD

[2] = molecular target: T2, GST-Nv-NF-kB (Cys allele) (Nematostella vectensis, UniProt E5G601 2-411)
T2 sequence: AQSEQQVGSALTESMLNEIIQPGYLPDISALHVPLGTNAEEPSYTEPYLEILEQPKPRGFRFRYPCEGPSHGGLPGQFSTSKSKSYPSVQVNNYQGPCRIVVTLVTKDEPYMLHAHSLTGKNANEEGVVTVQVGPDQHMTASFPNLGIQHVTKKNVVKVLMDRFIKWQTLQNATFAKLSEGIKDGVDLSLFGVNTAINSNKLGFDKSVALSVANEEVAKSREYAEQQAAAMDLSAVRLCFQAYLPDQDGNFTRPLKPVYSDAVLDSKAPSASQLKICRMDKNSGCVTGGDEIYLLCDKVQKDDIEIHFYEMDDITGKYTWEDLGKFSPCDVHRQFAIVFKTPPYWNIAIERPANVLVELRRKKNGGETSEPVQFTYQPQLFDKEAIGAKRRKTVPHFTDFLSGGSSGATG

[3] = molecular target: T3, GST-Nv-NF-kB (Ser allele) (Nematostella vectensis, UniProt A7UNT2 2-411)
T3 sequence: T2 sequence with Q21R, C66S, S207N, E215Q, V217A, E225K, A268E, D399E

[4] = molecular target: T4, GST-Co-NF-kB (Capsaspora owczarzaki, UniProt F1ARL5 200-546)
T4 sequence: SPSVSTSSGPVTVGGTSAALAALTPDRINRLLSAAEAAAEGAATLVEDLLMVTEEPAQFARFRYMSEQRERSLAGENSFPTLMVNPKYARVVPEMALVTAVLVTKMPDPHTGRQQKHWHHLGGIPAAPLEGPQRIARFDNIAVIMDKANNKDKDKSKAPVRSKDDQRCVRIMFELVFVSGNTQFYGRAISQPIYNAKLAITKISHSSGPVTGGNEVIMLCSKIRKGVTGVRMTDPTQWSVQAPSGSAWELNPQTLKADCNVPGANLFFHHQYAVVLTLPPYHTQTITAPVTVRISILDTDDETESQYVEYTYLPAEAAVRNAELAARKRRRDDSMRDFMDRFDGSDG

[5] = molecular target: T5, GST-Dm-Relish (Drosophila melanogaster, UniProt Q94527 99-473)
T5 sequence: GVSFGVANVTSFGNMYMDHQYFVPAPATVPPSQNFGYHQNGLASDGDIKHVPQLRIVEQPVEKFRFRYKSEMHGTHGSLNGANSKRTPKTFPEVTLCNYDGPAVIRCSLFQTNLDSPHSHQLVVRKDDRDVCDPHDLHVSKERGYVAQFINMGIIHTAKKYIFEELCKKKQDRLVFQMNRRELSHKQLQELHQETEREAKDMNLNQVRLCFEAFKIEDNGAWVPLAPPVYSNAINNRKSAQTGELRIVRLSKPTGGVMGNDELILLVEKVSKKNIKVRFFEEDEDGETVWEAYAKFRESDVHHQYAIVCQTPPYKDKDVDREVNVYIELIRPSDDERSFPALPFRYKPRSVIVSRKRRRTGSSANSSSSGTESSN

[6] = molecular target: T6, GST-Aq-NF-kB (Amphimedon queenslandica, UniProt A9Y5G7 2-389)
T6 sequence: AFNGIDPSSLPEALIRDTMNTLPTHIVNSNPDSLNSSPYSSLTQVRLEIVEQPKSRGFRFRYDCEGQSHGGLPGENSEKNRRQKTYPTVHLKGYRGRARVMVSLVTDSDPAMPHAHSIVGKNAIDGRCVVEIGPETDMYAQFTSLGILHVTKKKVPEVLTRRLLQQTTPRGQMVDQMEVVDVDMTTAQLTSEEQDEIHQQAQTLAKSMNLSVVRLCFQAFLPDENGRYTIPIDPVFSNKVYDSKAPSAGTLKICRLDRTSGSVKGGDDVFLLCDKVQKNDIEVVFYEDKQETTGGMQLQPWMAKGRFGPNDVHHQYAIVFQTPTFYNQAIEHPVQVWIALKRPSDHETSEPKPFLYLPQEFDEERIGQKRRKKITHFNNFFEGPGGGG

[7] = molecular target: GST-Hu-p50 (Homo sapiens, UniProt P19838 7-356)
Chain of GST-Hu-p50 (P19838 7-356): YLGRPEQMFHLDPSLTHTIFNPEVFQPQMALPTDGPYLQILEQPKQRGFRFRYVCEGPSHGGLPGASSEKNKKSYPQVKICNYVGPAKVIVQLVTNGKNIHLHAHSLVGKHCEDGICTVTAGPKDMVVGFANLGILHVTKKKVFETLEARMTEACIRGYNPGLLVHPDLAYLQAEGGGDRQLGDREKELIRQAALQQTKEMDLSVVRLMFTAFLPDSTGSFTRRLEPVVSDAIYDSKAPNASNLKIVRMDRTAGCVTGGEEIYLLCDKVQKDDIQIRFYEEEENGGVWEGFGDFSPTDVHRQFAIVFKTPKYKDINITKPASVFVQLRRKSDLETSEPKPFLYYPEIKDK

Row | Sequence | binding signal [1] [z-score] | binding signal [2] [z-score] | binding signal [3] [z-score] | binding signal [4] [z-score] | binding signal [5] [z-score] | binding signal [6] [z-score] | binding signal [7] [z-score]
1 | CCGATTAACATCACTATATTCCCTGATGTTAATCGGGTCTTGATTCGCTTGACGCTGCTG | 3.08 | 3.16 | 3.56 | 3.19 | 1.62 | 2.6 | 1.77
2 | CCGATTAACATCACGGGGGAAAATGATGTTAATCGGGTCTTGATTCGCTTGACGCTGCTG | 6.86 | 6.21 | 9.47 | 11.7 | 4.45 | 5.8 | 6.51
3 | CCGATTAACATCAAAATTCCCTTTGATGTTAATCGGGTCTTGATTCGCTTGACGCTGCTG | 5.04 | 8.11 | 8.05 | 2.62 | 5.83 | 7.05 | 6.07
4 | CCGATTAACATCAGGGGGGAATATGATGTTAATCGGGTCTTGATTCGCTTGACGCTGCTG | 7.1 | 6.54 | 7.41 | 10.2 | 5.21 | 6.44 | 6.79
5 | CCGATTAACATCATCAGGGGAAATGATGTTAATCGGGTCTTGATTCGCTTGACGCTGCTG | 5.62 | 7.05 | 8.79 | 5.8 | 2.39 | 4.58 | 5.42
6 | CCGATTAACATCAGGGGGAACCATGATGTTAATCGGGTCTTGATTCGCTTGACGCTGCTG | 7.4 | 6.04 | 7.3 | 8.58 | 5.08 | 4.5 | 5.84
7 | CCGATTAACATCACAAACCCCCCTGATGTTAATCGGGTCTTGATTCGCTTGACGCTGCTG | 6.66 | 4.96 | 6.4 | 3.99 | 7.41 | 5.34 | 6.08
8 | CCGATTAACATCAAAACCTCCCCTGATGTTAATCGGGTCTTGATTCGCTTGACGCTGCTG | 5.96 | 5.34 | 7 | 6.47 | 3.36 | 4.96 | 4.55
9 | CCGATTAACATCAGGGGTAAATATGATGTTAATCGGGTCTTGATTCGCTTGACGCTGCTG | 2.7 | 3.39 | 3.87 | 7.48 | 1.66 | 3.06 | 3.84
10 | CCGATTAACATCAGGGGAACGGATGATGTTAATCGGGTCTTGATTCGCTTGACGCTGCTG | 4.83 | 5.28 | 6.1 | 4.35 | 1.58 | 3.47 | 3.91
11 | CCGATTAACATCAGTTTCCCCCATGATGTTAATCGGGTCTTGATTCGCTTGACGCTGCTG | 6.91 | 6.51 | 8.2 | 10.6 | 2.94 | 5.09 | 6.77
12 | CCGATTAACATCACGGCATTCCCTGATGTTAATCGGGTCTTGATTCGCTTGACGCTGCTG | 2 | 2.64 | 2.35 | 1.73 | 2.31 | 3.81 | 1.4
13 | CCGATTAACATCAGCAAATCCCCTGATGTTAATCGGGTCTTGATTCGCTTGACGCTGCTG | 6.73 | 7.25 | 9.83 | 2.93 | 5.54 | 5.19 | 6.91
14 | CCGATTAACATCAAAAAACCCCTTGATGTTAATCGGGTCTTGATTCGCTTGACGCTGCTG | 8.1 | 8.78 | 7.86 | 2.05 | 8.96 | 8 | 7.64
15 | CCGATTAACATCAGGGGGATCTATGATGTTAATCGGGTCTTGATTCGCTTGACGCTGCTG | 6.31 | 5.52 | 6.98 | 4.28 | 5.1 | 4.5 | 5.83
16 | CCGATTAACATCAGGGGGTAACATGATGTTAATCGGGTCTTGATTCGCTTGACGCTGCTG | 4.79 | 3.69 | 4.43 | 7.22 | 2.49 | 3.72 | 4.06
17 | CCGATTAACATCAGGGAAAGACCTGATGTTAATCGGGTCTTGATTCGCTTGACGCTGCTG | 3.24 | 5.27 | 4.32 | 1.41 | 5.61 | 7.5 | 3.67
18 | CCGATTAACATCAACGAAACCCCTGATGTTAATCGGGTCTTGATTCGCTTGACGCTGCTG | 3.65 | 2.45 | 2.84 | 1.39 | 4.41 | 2.77 | 3.87
19 | CCGATTAACATCAGGGGAAGTCATGATGTTAATCGGGTCTTGATTCGCTTGACGCTGCTG | 5.98 | 7.2 | 7.6 | 4.69 | 6.43 | 6.01 | 5.27
20 | CCGATTAACATCAAGAAAACCCCTGATGTTAATCGGGTCTTGATTCGCTTGACGCTGCTG | 6.98 | 7.2 | 6.87 | 2.44 | 7.76 | 6.52 | 6.8
21 | CCGATTAACATCAAGAAGTCCCCTGATGTTAATCGGGTCTTGATTCGCTTGACGCTGCTG | 7.72 | 7.86 | 7.55 | 3.14 | 7.58 | 6.79 | 6.73
22 | CCGATTAACATCAAAATAACCCCTGATGTTAATCGGGTCTTGATTCGCTTGACGCTGCTG | 6.69 | 5.59 | 5.3 | 3.27 | 4.93 | 5.19 | 5.2
